Among all 190,000 compounds or so, about 1,300 (0.68%) were called active. Rule as the data show it: active = inhibition above about 50%; inactive = the rest. What follows is part of a selection rich in actives, with near analogues and random picks from the rest.
Molecular target: Mannose-6-phosphate isomerase (Homo sapiens) (UniProt P34949)
Assay: MPI inhibition at elevated mannose 6-phosphate – biochemical, fluorescence intensity, high mannose 6-phosphate, primary screen (AID 1220)
Details: recombinant PMI enzyme, coupled fluorescence intensity; at 20 µM; hits give high values

Chain of Mannose-6-phosphate isomerase (Homo sapiens) (P34949 whole entry, looked up): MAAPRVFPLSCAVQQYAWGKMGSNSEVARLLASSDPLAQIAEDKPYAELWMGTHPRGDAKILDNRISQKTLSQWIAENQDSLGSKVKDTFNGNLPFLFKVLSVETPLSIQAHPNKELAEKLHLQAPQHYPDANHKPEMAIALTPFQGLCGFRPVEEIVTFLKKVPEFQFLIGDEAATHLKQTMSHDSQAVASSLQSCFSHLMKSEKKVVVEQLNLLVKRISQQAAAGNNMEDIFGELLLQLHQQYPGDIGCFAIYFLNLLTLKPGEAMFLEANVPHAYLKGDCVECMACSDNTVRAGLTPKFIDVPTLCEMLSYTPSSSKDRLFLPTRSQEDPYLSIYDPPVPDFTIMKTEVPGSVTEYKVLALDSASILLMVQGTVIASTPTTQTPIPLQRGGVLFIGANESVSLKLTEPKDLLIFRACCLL

inhibition, active:
CC[n+]1ccc(C[n+]2ccccc2)c2ccccc21 97.1%
Cc1ccc2c(c1)nnn2C1CCN(S(=O)(=O)c2ccc(C(=O)N3C(C)CCCC3C)cc2)CC1 (centres undefined) 53%
O=[N+]([O-])c1ccccc1-c1ccc(/C=N/n2cnnc2)o1 51.1%
C=CCn1c(NC(=O)c2ccccc2Cl)c(C#N)c2nc3ccccc3nc21 54.5%
CCOc1cc(NC(=S)Nc2cccc(OC)c2)c(OCC)cc1NC(=O)c1ccc(C)cc1 55.1%
Cc1c(C(=O)Oc2cccc3cccnc23)oc2ccccc12 50%
COc1ccc(C(=O)CCNc2ccc3c(c2)OCCO3)cc1 58%
Clc1ccc(CNc2ccccc2NCc2ccc(Cl)nc2)cn1 53.8%
CCCCn1c(NC(=O)c2ccccc2)c(C#N)c2nc3ccccc3nc21 54.7%
CCN1C(=O)c2cccc3c(NS(=O)(=O)c4ccc(NC(C)=O)cc4)ccc1c23 55.9%
Cc1ccc2nc(N3CCN(c4ccccc4)CC3)c(C=O)c(=O)n2c1 50.4%
Cc1[nH][nH]c(=O)c1C(c1c(C)[nH][nH]c1=O)c1cn(Cc2ccc(Cl)c(Cl)c2)c2ccccc12 58%
Cc1ccc(NC(=O)Nc2cccn(Cc3c(F)cccc3Cl)c2=O)cc1 55.7%
CC(=O)N1c2ccccc2C2(O)N=C(C)SC12 (centres undefined) 52.8%

inhibition, inactive:
COc1ccc(CN2CCc3cc(OC)c(OC)cc3C2)cc1O 4.1%
Cc1ccsc1C1C(C#N)=C(N)N(N(C)C)C2=C1C(=O)CCC2 (centres undefined) 15.7%
COc1cc(NS(=O)(=O)c2ccc(C)cc2)c2ncccc2c1 32.6%
CC1=NN(c2nc(-c3ccc(C)cc3)cs2)C(=O)C1N=Nc1ccc2ccccc2c1 (centres undefined) 10.1%
O=C(Nc1ccccc1)C1=C[C@H](c2csc3ccccc23)C[C@H](OCCCCO)O1 12.8%
CN1C(=O)/C(=C\C=C2/CCCN2C)N(C)C1=S 30.5%
Cn1c(Cn2c(=O)sc3ccccc32)nnc1SCC(=O)NCC1CCCO1 (centres undefined) 2.5%
CN(c1ccccc1)S(=O)(=O)c1ccc(Cl)c(C(=O)Nc2ccc(-c3nc4ccccc4[nH]3)cc2)c1 3.8%
COC1=C(Nc2ccccc2)C(=O)c2ccccc2C1=O 4.1%
Cn1c(C(=O)O)cnc1Sc1ncc(C(F)(F)F)cc1Cl -17.5%
CCNc1ccc(C(=O)OCC)cc1NC(=O)c1cccc(S(=O)(=O)N2CCOCC2)c1 8.8%
COc1cc(C2=NOC(C(=O)N3CCCCCC3)C2)cc(OC)c1OC (centres undefined) -5.6%
CCC(C(=O)OCC(=O)Nc1ccc(OC)cc1OC)c1ccccc1 (centres undefined) 10.5%
COc1cccc(NC(=O)c2ccc(NCCCN3CC(C)CC(C)C3)c([N+](=O)[O-])c2)c1 (centres undefined) -12.8%
O=C(O)C1CCC(=O)N1Cc1ccc(F)cc1 (centres undefined) -3.6%
Cc1cc(C)nc(NS(=O)(=O)c2ccc(Br)cc2)n1 -3.5%
CC(C)c1ccccc1NC(=S)NCc1ccccc1F 1.9%
CC(/C=C1\SC(=S)N(NC(=O)c2ccc(O)cc2)C1=O)=C\c1ccccc1 23.4%
Cn1c(SCC(=O)N/N=C/c2ccco2)nc2ccccc21 3.4%
O=C(CCNc1ccc(Cc2ccncc2)cc1)c1cccc([N+](=O)[O-])c1 47.7%
CCN(CCO)C1CC(=O)N(c2ccccc2C)C1=O (centres undefined) -11.3%
O=C(c1ccc(OC2CCN(Cc3ccccn3)CC2)cc1)N1CCCC(O)C1 (centres undefined) -8.1%
CCOC(=O)/C(C#N)=C1/C=CN(Cc2ccccc2)C=N1 1.1%
O=c1c2ccccc2nc(-c2ccccc2Cl)n1O -7.6%
O=C(NCC(=O)N(c1cccnc1)C(C(=O)NC1CCCC1)c1ccccc1)c1ccco1 (centres undefined) -14.2%
COC(=O)/C=C1/N/C(=N\c2nc(C)cc(C)n2)N(c2ccccc2)C1=O 13.3%
Cc1ccc(S(=O)(=O)Nc2nc3ccc(S(=O)(=O)N4CCCC4)cc3s2)cc1 -22.6%
CN(C)c1ccc(C(=S)N2CCN(c3ccccc3)CC2)cc1 8.2%
Cc1cccc(C)c1NC(=O)C(=O)c1cn(C)c2ccccc12 -8.1%
CCCC(=O)OCCNc1cc(Sc2nccn2C)c2nonc2c1[N+](=O)[O-] 30.4%
Cc1ccsc1C(=O)OC1CCOC1=O (centres undefined) -9.2%
Cc1nnc(NC(=O)CSc2nnc(-c3ccc(S(=O)(=O)N4CCCC4)cc3)n2C)s1 -8.6%
Cc1ccc(C(=O)CC2(O)C(=O)N(C)c3ccccc32)s1 (centres undefined) 9.4%
Cc1cccc(NC2SC(=O)NC2=O)c1 (centres undefined) 0.9%
CCOC(=O)c1cc2c(C)n(-c3ccc(N(C)C)cc3)c(C)c2cc(C(=O)OCC)c1=O 37.3%
Cc1cc([N+](=O)[O-])cc2c1NC(=O)C2(O)N1CCOCC1 (centres undefined) 16.7%
COC(=O)c1sccc1NC(=S)Nc1cc(OC)ccc1OC 41.2%
Cc1ccc(/C=N/NC(=O)c2nnn(-c3nonc3N)c2CSc2ccc(Cl)cc2)cc1 -7%
Cc1cccc(C)c1NC(=O)CSc1nnc(Cc2ccccc2)o1 -13.2%
O=C(CCc1c[nH]c2ccccc12)NCC(=O)Nc1ccc(F)c(F)c1F -1.9%
CC(=O)Nc1ccc(-c2nc(C)c(C(C)=O)n2O)cc1 22.6%
Cc1ccccc1N=Cc1c(O)n(-c2nccs2)c(=O)c2ccccc12 16.2%
O=C(O)C1C2CCC(O2)C1C(=O)Nc1ccc(F)cc1 (centres undefined) -3.9%
O=C(COc1ccc(Cl)cc1)N1CCN(c2ccc([N+](=O)[O-])c(N3CCCCC3)c2)CC1 12.2%
CCOC(=O)N/C(N)=N/c1nc2ccccc2s1 -3.7%
Cc1ccc(S(=O)(=O)N2CCN(S(=O)(=O)N3CCCCC3)CC2)cc1 10.1%
Nc1ccc(CCS(N)(=O)=O)cc1 -2.1%
Cc1cccc(C)c1NC(=O)CSc1nnc(-c2cccnc2)o1 5.5%
Cc1ccc2cc(C=O)c(Cl)nc2c1 39.8%
CC(/C=N\Nc1nnc2c(n1)[nH]c1c(C)cccc12)=C\c1ccco1 7%
Cc1cc(N2CCN(c3ccccc3)CC2)nc(-c2ccccc2O)n1 2.1%
Cc1nc(NC(=O)CN(C)S(=O)(=O)c2ccc(Br)cc2)sc1C 1.7%
Cc1cc(NC(=O)CN2C(=O)/C(=C/c3cccc(Br)c3)SC2=S)no1 -9.8%
COc1ccc(-c2ccc(/C=N/N3C(=O)C4C5C=CC(C6CC56)C4C3=O)o2)c([N+](=O)[O-])c1 (centres undefined) 42.2%
CC(C)OC(=O)c1ccc(NC(=O)c2ccco2)cc1 6.2%
